From ChEMBL document CHEMBL3433997, “St. Jude Leishmania screening dataset” (2016) come the findings set out here.

What all share (assay type): functional
The target of assay [1] is Solute carrier family 2, facilitated glucose transporter member 1 (Homo sapiens) (UniProt P11166). Put plainly: ST_JUDE_LEISH: Cytotoxicity at 2uM final concentration against transgenic Leishmania Mexicana promastigotes LmGLUT1 that are glucose transport deficient and complemented with the human glucose transporter GLUT1. Activity is measured by DNA content using SYBR green in vitro.

Assay [2] addresses Hexose transporter 1 (Plasmodium falciparum) (UniProt O97467). Description: ST_JUDE_LEISH: Cytotoxicity at 2uM final concentration against transgenic Leishmania Mexicana promastigotes LmPfHT that are glucose transport deficient and complemented with the Plasmodium falciparum hexose transporter. Activity is measured by DNA content using SYBR green in vitro.
In assay [3] the target is Glucose transporter (Leishmania mexicana) (UniProt O61059). Put plainly: ST_JUDE_LEISH: Cytotoxicity at 2uM final concentration against transgenic Leishmania Mexicana promastigotes LmGT2 that are glucose transport deficient and complemented with the L. Mexicana glucose transporter 2. Activity is measured by DNA content using SYBR green in vitro.

The structures appear in SMILES notation. Values joined by “and” are separate entries in the source; they are usually repeats but may differ in a detail not shown here. Equal entries are not always repeated.

Sequence of Solute carrier family 2, facilitated glucose transporter member 1 (Homo sapiens) (P11166 whole entry): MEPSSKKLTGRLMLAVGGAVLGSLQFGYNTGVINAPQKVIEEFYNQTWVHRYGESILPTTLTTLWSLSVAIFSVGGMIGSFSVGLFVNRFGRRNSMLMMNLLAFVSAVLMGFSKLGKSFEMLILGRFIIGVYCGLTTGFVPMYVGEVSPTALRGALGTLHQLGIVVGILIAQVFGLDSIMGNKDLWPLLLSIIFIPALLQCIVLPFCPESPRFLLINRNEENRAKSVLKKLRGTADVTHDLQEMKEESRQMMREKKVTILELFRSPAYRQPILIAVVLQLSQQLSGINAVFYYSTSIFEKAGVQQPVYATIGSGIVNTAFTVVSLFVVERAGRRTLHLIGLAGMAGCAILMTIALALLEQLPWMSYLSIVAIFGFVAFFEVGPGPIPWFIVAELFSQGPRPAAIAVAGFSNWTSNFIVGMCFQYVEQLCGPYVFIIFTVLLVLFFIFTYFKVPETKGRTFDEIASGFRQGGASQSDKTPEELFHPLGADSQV

What is called inhibition is the relative decrease from the control value, in per cent. For the compound `CC(=O)Nc1ccc(OCCCN(Cc2ccccc2OC(F)(F)F)c2ccc(C(F)(F)F)c(C#N)c2)c(Cl)c1`, the inhibition was 2.37% in assay [1], -1.13% in assay [2] and 1.86% in assay [3].
On the same counts, the results for `CCOc1cc(C(=O)Nc2ccc3nc(N4CCN(C)CC4)cc(C)c3c2)cc(OCC)c1OCC` are 3.11%, 3.76% and 1.63%.
On the same counts, the results for `Cc1c(-c2cccc(C(C)(C)NC3CCN(Cc4ccccc4)CC3)c2)cnc(N)c1C` are 2.58%, 0.02% and 2.38%.
On the same counts, the results for `Cc1nc(-c2nc(NCCc3c(C)noc3C)ncc2-c2ccsc2)sc1C` are 1.02%, 1.58% and 2.5%.
Turning to `c1ccc(CNCc2cccc(-c3cccc(-c4nc5ccccc5[nH]4)c3)c2)cc1`, the inhibition in assay [1] was found to be 4.44%; in assay [2] it was 5.52%; in assay [3], 3.48%.
Consider `O=C(Nc1cc(Cl)ccc1O)c1cc(-c2ccccc2O)no1`, for which the inhibition in assay [1] was -2.41%; in assay [2], -2.61%; in assay [3], -2.64%.
For `COC(=O)[C@@H](NC(=O)[C@H](CC(C)C)Nc1ccc(C#N)c2ccccc12)c1ccc(O)cc1`, in that order: 1.02%, 0.76% and -2.23%.
For `Cc1nc(Nc2ccncc2)cc(-c2ccncc2)n1`, in that order: 0.59%, 4.18% and 2.92%.
On the same counts, the results for `CC1CCC(C(C)C)C(OC(=O)CSc2nnc3c(n2)[nH]c2ccccc23)C1` (stereo unspecified) are -1.05%, -0.14% and -0.42%.
Take `O=C(/C=C/c1ccc(Cl)cc1)NCCCCCN1CCC(C(=O)Nc2ccc(Cl)c(Cl)c2)CC1`: the inhibition was -0.38% in assay [1], -2.11% in assay [2] and -0.64% in assay [3].
With `Fc1ccc2[nH]c(-c3ccc(-c4ccc(CN5CCC(CCN6CCCCC6)CC5)cc4)s3)nc2c1`, the inhibition in assay [1] stood at 5.18%; in assay [2], 3.85%; in assay [3], 4.98%.
Consider `Oc1ccc(CCNc2nc(N/N=C/c3ccc(Cl)cc3)nc(N3CCNCC3)n2)cc1`, for which the inhibition in assay [1] was -0.62%; in assay [2] it was 1.75%; in assay [3], 0.33%.
As to `O=C(Nc1cccc(OC2CCN(Cc3ccccc3)CC2)c1)c1ccc([N+](=O)[O-])cc1`, the inhibition was determined as 4.89% in assay [1], 4.94% in assay [2] and 4.55% in assay [3].
As to `CC(C)(C)c1ccc(S(=O)(=O)Nc2ccccc2N2CCOCC2)cc1`, the inhibition in assay [1] stood at 6.54%; in assay [2] it was 4.11%; in assay [3], 0.2%.
For `Cc1nc(-c2cccc(Nc3ccnc4cc(-c5nccs5)ccc34)c2)no1`, in that order: 2.59%, 2.43% and 2.74%.
For `c1ccc(COc2ccc(COc3ccc(Cn4ccnc4)cc3)cc2)cc1`, in that order: 2.93%, 2.15% and 1.02%.
For `CCc1nc2c(cnn2CC)c(NC2CCOCC2)c1CNC(=O)N1CCOCC1`, in that order: 3.81%, -1.12% and -0.36%.
On to `O=C(/C=C/c1ccc(Cl)c(Cl)c1)NCCCCCN1CCC(c2c[nH]c3ccccc23)C(O)C1` (stereo unspecified), for which the inhibition was 0.14% and 4.45% in assay [1]; 0.8% and 4.3% in assay [2]; 2.14% and 3.3% in assay [3].
In the case of `Cc1cc2c(cc1C(F)(F)F)N(C(=O)Nc1cc(C(=O)NC3CCN(Cc4ccccc4)C3)cc(C(F)(F)F)c1)CC2` (stereo unspecified), the inhibition in assay [1] came to 6.43%; in assay [2], 6.1%; in assay [3] it was 7.35%.
In the case of `OC1=C2C(=Nc3ccccc3SC2c2ccccc2)c2ccccc21` (stereo unspecified), the results for the inhibition in assay [1], in assay [2] and in assay [3] were 4.3%, 5.31% and 1.01%, respectively.
For `Oc1ccccc1CNC1CCCCC1NCc1ccccc1O` (stereo unspecified), the inhibition came out at 7.77% in assay [1], 9.96% in assay [2] and 4.48% in assay [3].
For `COc1cc(C(=O)NC2CCN(Cc3ccccc3)CC2)ccc1-c1cc2cc(Cl)c(Cl)cc2[nH]1`, in that order: 3.35%, 4.32% and 2%.
Turning to `CCc1nc2c(cnn2CC)c(NC2CCOCC2)c1CNC(=O)c1ccoc1C`, the inhibition came to 6.4% in assay [1], 6.38% in assay [2] and 2.97% in assay [3].
On the same counts, the results for `CN(C)C(=O)n1cnc(S(=O)(=O)N(C)c2ccc(Cl)cc2)n1` are 5.67%, 6.99% and 4.38%.
For `CCn1c(-c2nonc2N)nc2c(-c3cccc(NC(=O)Nc4ccccc4Cl)c3)ncc(OCCCN)c21`, in that order: -1.06%, -1.1% and -0.34%.
On the same counts, the results for `CC(=O)Nc1cccc(C(=O)Nc2cccc(-c3ccc(-c4nc5cccc(C)c5[nH]4)cc3)c2)c1` are 0.33%, 1.27% and 4.99%.
Turning to `COc1cc(Cc2c(C)nc3nc(N)nc(N)c3c2C)c(Br)c(OC)c1OC`, the inhibition in assay [1] came out at 5.54%; in assay [2], 8.22%; in assay [3], 4.73%.
For `CCN(CC)CCN(Cc1ccc(-c2ccc(C(F)(F)F)cc2)cc1)C(=O)Cn1c(CCc2cccc(F)c2F)nc(=O)c2ccc(C(F)(F)F)cc21`, in that order: 1.5%, 1.49% and 1.99%.
For `Cc1nc2ccc3ccc(CNc4ccc(C(=O)N[C@@H](CCC(=O)O)C(=O)N[C@@H](Cc5cccs5)C(=O)O)c(F)c4)cc3c2c(=O)[nH]1`, in that order: 6.55%, 7.51% and 6.36%.
Turning to `COc1ccc2nccc([C@@H](O)CN3CCC(NC(=O)Cc4cc5ccccc5s4)CC3)c2c1`, the inhibition in assay [1] amounted to 8.41%; in assay [2], 6.59%; in assay [3], 1.96%.
On the same counts, the results for `O=C(Cn1c(CCc2cccc(F)c2F)nc(=O)c2ccccc21)N(Cc1ccc(-c2ccc(C(F)(F)F)cc2)cc1)C1CCN(C2CCOCC2)CC1` are 1.91%, 2.37% and 1.17%.
For `Brc1ccsc1-c1nc(NC2CCN(Cc3ccccc3)CC2)no1`, in that order: -0.23%, 5.86% and -0.38%.
For the compound `Cc1cccc2nc(-c3ccc(-c4cccc(NC(=O)COc5ccccc5C(N)=O)c4)s3)[nH]c12`, the inhibition was determined as 9.69% in assay [1], 9.14% in assay [2] and 6.9% in assay [3].
`O=C(NCc1ccc(Cl)c(Cl)c1)c1ccc(-c2nc3cc(F)c(F)cc3[nH]2)cc1`: the inhibition in assay [1] is 0.21%; in assay [2] it was 0.14%; in assay [3], -0.73%.
Regarding `COc1ccc2nc(C)cc(NCc3ccc4ccccc4c3)c2c1`, the results for the inhibition in assay [1], in assay [2] and in assay [3] were 12.8%, 9.9% and 5.11%, respectively.
On to `COc1cccc(-n2ncc3c(N/N=C/c4ccc(CN(C)CCN(C)C)cc4)ncnc32)c1`, for which the inhibition in assay [1] is 10.7%; in assay [2], 10.3%; in assay [3], 7.16%.
Turning to `CCN1CCC(N(Cc2ccc(-c3ccc(C(F)(F)F)cc3)cc2)C(=O)Cn2c(CCc3cccc(F)c3F)cc(=O)c3c2CCCC3)CC1`, the results for the inhibition in assay [1], in assay [2] and in assay [3] were 0.35%, 0.64% and 0.87%, respectively.
In the case of `COc1ccc(-c2cc3ncn(CC(=O)N4CCN(c5cccc(OC)c5)CC4)c(=O)c3s2)cc1`, the inhibition in assay [1] was 2.19%; in assay [2], 3.48%; in assay [3], 2.45%.
On the same counts, the results for `Cc1nc2c(Nc3nc(-c4ccncc4)cs3)ncnc2n1-c1ccccc1Cl` are 45.1%, 38.8% and 13.4%.
For `Cc1cc(-c2cccc(CNCc3ccccc3)c2)ccc1S(=O)(=O)NCCN1CCCC1`, in that order: 6.02%, 8.53% and 5.69%.
Take `COc1ccc(NC(=O)/C=C/c2ccc(Cl)c(Cl)c2)cc1N1CCN(C)CC1`: the inhibition in assay [1] worked out at 9.73%; in assay [2], 4.85%; in assay [3], 6.48%.
For the compound `CC(C)(C)c1ccc(CNCC(C)(C)c2nc(-c3ccnc(N)n3)c(-c3ccc(Cl)c(O)c3)[nH]2)cc1`, the inhibition in assay [1] amounted to 5.04%; in assay [2] it was 6.23%; in assay [3], 4.54%.
In the case of `O=C(Nc1cccc(-c2cccc(-c3nc4ccccc4[nH]3)c2)c1)Nc1ccc(F)c(F)c1F`, the inhibition in assay [1] amounted to 2.74%; in assay [2], 4.36%; in assay [3], 3.88%.
For `COc1ccc(CNCc2ccc(-c3cccc(-c4nc5cc(C(F)(F)F)ccc5[nH]4)c3)cc2)cc1`, in that order: -1.07%, -0.35% and -2.33%.
On the same counts, the results for `O=C(NCc1ccc(Cl)cc1)c1ccc(C(=O)NCC2CCCN2CC2CCCCC2)cc1` (stereo unspecified) are 2.97%, 1.54% and 1.14%.
Turning to `O=C(Nc1ccc(F)cc1F)NC1CCN(c2ccnc3cc(Cl)ccc23)C1` (stereo unspecified), the inhibition in assay [1] was 6.88%; in assay [2], 7.63%; in assay [3] it was 6.34%.
On the same counts, the results for `Nc1ccc(-c2nc3c(ccc4ccccc43)[nH]2)cc1` are 2.25%, 1.85% and 0.2%.
